These results are taken from a collection of fitness landscapes (doi:10.1126/science.1257360).

Sequences and labels used below:
B1: PhoQ; a variant is named by its letters at X, in order, P23837 (parent)
chain: MKKLLRLFFPLSLRVRFLLATAAVVLVLSLAYGMVALIGYSVSFDKTTFRLLRGESNLFYTLAKWENNKLHVELPENIDKQSPTMTLIYDENGQLLWAQRDVPWLMKMIQPDWLKSNGFHEIEADVNDTSLLLSGDHSIQQQLQEVREDDDDAEMTHSVAVNVYPATSRMPKLTIVVVDTIPVELKSSYMVWSWFIYVLSANLLLVIPLLWVAAWWSLRPIEALAKEVRELEEHNRELLNPATTRELTSLVRNLNRLLKSERERYDKYRTTLTDLTHSLKTPLXXLQXXLRSLRSEKMSVSDAEPVMLEQISRISQQIGYYLHRASMRGGTLLSRELHPVAPLLDNLTSALNKVYQRKGVNISLDISPEISFVGEQNDFVEVMGNVLDNACKYCLEFVEISARQTDEHLYIVVEDDGPGIPLSKREVIFDRGQRVDTLRPGQGVGLAVAREITEQYEGKIVAGESMLGGARMEVIFGRQHSAPKDE

Whole data set: some 140,000 sequences, median “enrichment ratio after two sorts for PhoP signalling” near 0, cut for the highest 2% near 11. This excerpt belongs to a sample that is enriched for the highest values. Bounds are passed on as bounds.

In the assay the parent is B1. Briefly: enrichment ratio after two sorts for PhoP signalling (ratio (wild type AVST 3.29)); higher = more functional. The conditions noted are these: with PhoP (E. coli).
As for SQGF, the enrichment ratio came out at 0.381.
Turning to SEGF, the enrichment ratio worked out at 12.8.
Regarding SRGF, the enrichment ratio is 0.392.
Consider KYMF, for which the enrichment ratio is at most 0.25.
On to KYGF, for which the enrichment ratio was at most 0.25.
As for MQAN, the enrichment ratio amounted to 2.41.
With VFHF the figure was at most 0.25; with QYTY, at most 0.25; with GGWG, at most 0.25.
As for IALA, the enrichment ratio was at most 0.25.
The result for AVFF reads at most 0.25; that for YVCH, 0.383; that for GERH, at most 0.25.
With DKRH the figure was at most 0.25.
The result for SELM reads 15.6; that for SLLM, 6.84.
As to GALM, the enrichment ratio worked out at 12.1.
With SILM the figure was 0.906.
The result for HILM reads at most 0.25; that for SNLM, 12.
The result for GTLM reads 14.5; that for SRLM, 8.53.
With LTLM, the enrichment ratio was 2.03.
As to SFLM, the enrichment ratio worked out at 4.5.
As for GMLM, the enrichment ratio stood at 1.25.
The result for GYLM reads at most 0.25; that for SPGC, at most 0.25; that for GWTC, at most 0.25.
Consider WFGV, for which the enrichment ratio was at most 0.25.
Take IFGQ: the enrichment ratio was at most 0.25.
With VSCI the figure was 7.51; with VLVC, at most 0.25; with SCAA, 5.68.
The result for PIFW reads 1.39; that for LQRE, at most 0.25; that for NQHW, at most 0.25.
The result for ATLM reads 21.4; that for GCLM, 16.5.
Turning to SALM, the enrichment ratio was found to be 12.7.
TTLM: the enrichment ratio stood at 16.5.
IILM: the enrichment ratio stood at 0.265.
With KQLM the figure was at most 0.25; with VCLM, 4.34.
The result for YTLM reads 9.3; that for QCLM, at most 0.25; that for ITLM, 8.61.
For the variant YLIN, the enrichment ratio was at most 0.25.
The result for MTRF reads at most 0.25; that for FHGK, at most 0.25.
On to PTLY, for which the enrichment ratio is at most 0.25.
Consider EFRH, for which the enrichment ratio was at most 0.25.
With APYT the figure was at most 0.25; with YSRL, at most 0.25; with LVSS, at most 0.25.
DSTR: the enrichment ratio is at most 0.25.
On to IRCW, for which the enrichment ratio is at most 0.25.
The result for TYHN reads at most 0.25.
Take GEDL: the enrichment ratio was at most 0.25.
On to GILM, for which the enrichment ratio worked out at 15.7.
Regarding LNLM, the enrichment ratio was at most 0.25.
The result for GFLM reads 2.69.
The result for VFLM reads at most 0.25.
The result for MCLM reads 6.74; that for TNLM, 2.74; that for VNLM, 22.6.
For GNLM, the enrichment ratio is 17.5.
For VYLM, the enrichment ratio was at most 0.25.
Turning to GIYR, the enrichment ratio is at most 0.25.
With GIPM the figure was at most 0.25.
With MNLM the figure was 15.1; with AYGP, at most 0.25.
In the case of WTPP, the enrichment ratio was at most 0.25.
The result for ECHD reads at most 0.25.
With DMYC the figure was at most 0.25; with TAWF, 5.36.
On to GYWP, for which the enrichment ratio is at most 0.25.
With GPLY the figure was at most 0.25.
With SPLM the figure was at most 0.25; with GKLM, 12.5; with MNPM, at most 0.25.
As to GKVM, the enrichment ratio was at most 0.25.
MTLM: the enrichment ratio amounted to 13.8.
As for GKLA, the enrichment ratio was at most 0.25.
With MNIM the figure was 12.3; with MPLM, at most 0.25; with MNCK, at most 0.25.
With MMLM the figure was at most 0.25; with STLM, 11.2; with WSKW, at most 0.25.
With HRWY the figure was at most 0.25; with RRQK, at most 0.25; with PAKQ, at most 0.25.
As to VEYL, the enrichment ratio was at most 0.25.
The result for MFKL reads at most 0.25; that for KGPS, at most 0.25.
For KVQA, the enrichment ratio is at most 0.25.
With SDTV the figure was 13.5.
With KITV, the enrichment ratio was at most 0.25.
The result for SMDV reads at most 0.25; that for SMTV, 11.4; that for KFTV, at most 0.25.
With SVDV the figure was at most 0.25; with SRTV, at most 0.25.
With SYTV the figure was 0.308; with SAMF, 14.8; with KAMF, at most 0.25.
In the case of SVTV, the enrichment ratio was found to be 11.3.
Consider NAMF, for which the enrichment ratio is at most 0.25.
With YFHI the figure was at most 0.25; with TFLR, 0.372; with GGFA, at most 0.25.
As for GQMI, the enrichment ratio was at most 0.25.
The result for LTAP reads at most 0.25; that for RPSV, at most 0.25.
The result for WEGK reads at most 0.25.
With QYAI the figure was at most 0.25.
As to QETV, the enrichment ratio is at most 0.25.
Consider KYTV, for which the enrichment ratio was at most 0.25.
The result for TETV reads 17.9.
The result for STMD reads 9.32; that for KSTV, at most 0.25; that for SITV, 11.8.
As for AKTV, the enrichment ratio was determined as 5.31.
With SQGD the figure was at most 0.25.
Consider NETV, for which the enrichment ratio worked out at 8.86.
The result for SQMD reads 17.4; that for TKTV, 20; that for SPTV, at most 0.25.
The result for RQLF reads at most 0.25; that for MHPM, at most 0.25; that for IVSV, at most 0.25.
For LDYS, the enrichment ratio is at most 0.25.
The result for PIMI reads at most 0.25.
Consider YPRI, for which the enrichment ratio is at most 0.25.
The result for KIFY reads at most 0.25; that for SETV, 14.9.
With STIS the figure was 8.13.
With YTIV, the enrichment ratio came to 0.385.
The result for STIV reads 11.9; that for NVTV, at most 0.25; that for SIAV, 12.2.
With TSTV the figure was 26.5.
As for KYAV, the enrichment ratio was at most 0.25.
In the case of WIAV, the enrichment ratio is at most 0.25.
For the variant SLTV, the enrichment ratio was 10.4.
Regarding SSTV, the enrichment ratio is 10.5.
The result for MMTV reads at most 0.25; that for GKTV, at most 0.25; that for KFQS, at most 0.25.
Regarding SNDT, the enrichment ratio is at most 0.25.
Consider RWGI, for which the enrichment ratio was at most 0.25.
The result for EKED reads at most 0.25; that for VMLL, at most 0.25.
